We go through 39 compounds from PubChem BioAssay (NCI).

The panel holds about 79,000 compounds, 15% with a hit somewhere; the sample as a whole holds those more often. Unmarked numbers belong to inactive results. Active and inactive are the calls of the source. Rule as the data show it: active = growth inhibition above about 70%; inactive = the rest.

A short description of the first assay: NCI Yeast Anticancer Drug Screen. Data for the cln2 rad14 strain (AID 165).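 Also: 0% = growth equal to vehicle treated cultures.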 Particulars: S. cerevisiae cln2 rad14 strain, at 50.0 µM (retest, dose inferred, filed as 5.0), hits give high values. An outline of the steps:
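Test compounds were added to cln2 rad14 yeast cultures; inhibition of growth was then determined by comparison with vehicle treatment.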
On to `CCOC(=O)c1cnc2cc3cccccc3n2c1=O`, for which the growth inhibition was 44%.
On to `C(=N\NC1=NCCN1)/c1ccc(-c2cn3cc(/C=N/NC4=NCCN4)ccc3n2)cc1`, for which the growth inhibition is 98% (active).
With `CC(CN(C)C)C(/C=C/c1ccc(F)cc1)=N\Nc1ccccc1` (stereo unspecified), the growth inhibition is 46%.
Same read-out and setting: as for `O=C1C(Sc2ccc3ccccc3c2)=C(Sc2ccc3ccccc3c2)C(=O)c2ccccc21`, the figure is 89% (active).
Same read-out and setting: as for `CC(O)c1cccnc1` (stereo unspecified), the figure is 41%.
The same measure, in the same setting: as for `Cc1cccc2nc3nc(Cl)c(Cl)nc3n12`, the figure is 54%; as for `CSc1cc2c(cc1N)Cc1cc(F)ccc1-2`, 93% (active); as for `CC(C)C1=CC23CCC4C(C)(C(=O)O)CCCC4(C)C2CC1c1c(O)ccc(O)c13` (stereo unspecified), 98% (active).
On to `C=CCNC(=S)N/N=C(\CCC)c1ccccn1`, for which the growth inhibition was 93% (active).
The same measure, in the same setting: in the case of `C#CC(C)(C)OC(C)=O` it was 0%; in that of `Cc1cc(N2C(=O)CSC2=S)c([N+](=O)[O-])cc1C`, 97% (active); in that of `Cc1[nH]c(=O)[nH]c(=O)c1CN(C)Cc1cc(Cl)cc(Cl)c1O`, 43%.
As for `CCCCC(CC)C(O)C(=O)O` (stereo unspecified), the growth inhibition was 32%.
On the same count and under the same terms, in the case of `CCOCCOc1ccc(OCCOCC)cc1` it was -10%.
Still for that read-out and setting: as for `O=C(O)c1ccc(C(=O)c2ccccc2C(=O)O)cc1`, the figure is -7%.
Still for that read-out and setting: as for `CCCCCCCCCCCCCCNC(=O)CCC(NC(=O)c1ccc(N(C)Cc2cnc3nc(N)nc(N)c3n2)cc1)C(=O)NCCCCCCCCCCCCCC` (stereo unspecified), the figure is 77% (active); as for `C=C1C(=O)C23OC2C1CCC(=O)C1(C)CC[C@H](OC(C)=O)C(C)(C)[C@H]1CC3O` (stereo partly specified), 16%.
As for `CCCCCCCCCCC(NC(C)=O)(C(=O)OCC)C(=O)OCC`, the growth inhibition was 99% (active).
Consider `ClC(Cl)(Cl)/C=C/c1cnc2ccccc2n1`, for which the growth inhibition is 99% (active).
On to `CCc1nc(N)nc(N)c1-c1ccc(N(C)Cc2ccccc2)c([N+](=O)[O-])c1`, for which the growth inhibition was 40%.
The same measure, in the same setting: in the case of `O=C(COC(=O)C(c1ccccc1)c1ccccc1)c1ccc(Br)cc1` it was 28%; in that of `OCCN1COc2cc3c(cc2C1)OCN(CCO)C3`, -5%.

Still in this assay, the particulars now being: S. cerevisiae cln2 rad14 strain, at 50.0 µM, hits give high values.
For the compound `CNS(=O)(=O)c1ccccc1C=C(c1ccccc1)c1ccccc1`, the growth inhibition is 65.8%.
On the same count and under the same terms, as for `CC(C)c1cc(C(C)C)c(Cl)c(Cl)c1O` (tested in a mixture with another compound), the figure is 98.9% (active).
Regarding `Nc1cccc2cccnc12`, the growth inhibition was 18.4%.
For the compound `C[n+]1c(/C=C/c2ccc(N3CCCC3)cc2)sc2ccccc21`, the growth inhibition is 98.8% (active).
Same read-out and setting: as for `Nc1cn(C2OC(CC(c3ccccc3)(c3ccccc3)c3ccccc3)C(O)C2O)c(=O)[nH]c1=O` (stereo unspecified), the figure is 37.5%; as for `c1ccc(Cn2nnc(-c3ccccc3)c2-c2ccccc2)cc1`, 87.8% (active).
Same read-out and setting: as for `CCCCCC(CCCCC)OC(=O)CCN(CCCCC)CCCCC`, the figure is 72% (active).
The same measure, in the same setting: in the case of `C=CCC1(OC(C)=O)CC2C(=O)C(=O)C(C1)N2OC(=O)c1ccccc1` (stereo unspecified) it was 98.3% (active); in that of `C=CS(=O)(=O)c1ccc([N+](=O)[O-])cc1`, 99.7% (active); in that of `Cc1ccc(S(=O)(=O)Oc2ccc(C(C)(C)C)cc2Cl)cc1`, -7.7%.
Turning to `O=C(CCl)N1CCN(C(c2ccccc2)c2ccccc2)CC1`, the growth inhibition is 81.2% (active).
The same measure, in the same setting: as for `Oc1ccc2ccccc2c1.[Cu+2]`, the figure is 83.2% (active).
Still for that read-out and setting: as for `NS(=O)(=O)c1ccc(NC(=O)Cc2nc3ccccc3s2)cc1`, the figure is 90.7% (active); as for `O=C(COc1ccc(Cl)cc1)OCCO`, 40.4%.
With `NC(=Nc1ccccc1)SCc1ccc([N+](=O)[O-])cc1`, the growth inhibition was 16.8%.
Still for that read-out and setting: in the case of `N[C@@H]1CCCC[C@@H]1N.O=C([O-])CN(CP(=O)([O-])[O-])CP(=O)([O-])[O-].[Pt+2]` it was 98.3% (active).
Same read-out and setting: as for `C/C=C(\C)CC/C=C/CO[Si](C)(C)C(C)(C)C`, the figure is 53.6%; as for `CCOC(=O)c1cnc2cc3cccccc3n2c1=O`, 54.9%; as for `C(=N\NC1=NCCN1)/c1ccc(-c2cn3cc(/C=N/NC4=NCCN4)ccc3n2)cc1`, 98.1% (active).
The same measure, in the same setting: as for `CC(CN(C)C)C(/C=C/c1ccc(F)cc1)=N\Nc1ccccc1` (stereo unspecified), the figure is 3.65%; as for `O=C1C(Sc2ccc3ccccc3c2)=C(Sc2ccc3ccccc3c2)C(=O)c2ccccc21`, 98.3% (active); as for `CC(O)c1cccnc1` (stereo unspecified), 58.1%.
As to `Cc1cccc2nc3nc(Cl)c(Cl)nc3n12`, the growth inhibition is 51.5%.
On the same count and under the same terms, as for `CSc1cc2c(cc1N)Cc1cc(F)ccc1-2`, the figure is 97.2% (active); as for `CC(C)C1=CC23CCC4C(C)(C(=O)O)CCCC4(C)C2CC1c1c(O)ccc(O)c13` (stereo unspecified), 99.2% (active); as for `C=CCNC(=S)N/N=C(\CCC)c1ccccn1`, 99.2% (active).
Same read-out and setting: in the case of `C#CC(C)(C)OC(C)=O` it was 5.75%; in that of `Cc1cc(N2C(=O)CSC2=S)c([N+](=O)[O-])cc1C`, 99.1% (active); in that of `Cc1[nH]c(=O)[nH]c(=O)c1CN(C)Cc1cc(Cl)cc(Cl)c1O`, 22%.
Still for that read-out and setting: in the case of `CCCCC(CC)C(O)C(=O)O` (stereo unspecified) it was 26.6%; in that of `CCOCCOc1ccc(OCCOCC)cc1`, 37.3%.
In the case of `O=C(O)c1ccc(C(=O)c2ccccc2C(=O)O)cc1`, the growth inhibition was 98.5% (active).
Still for that read-out and setting: as for `CCCCCCCCCCCCCCNC(=O)CCC(NC(=O)c1ccc(N(C)Cc2cnc3nc(N)nc(N)c3n2)cc1)C(=O)NCCCCCCCCCCCCCC` (stereo unspecified), the figure is 45.1%; as for `C=C1C(=O)C23OC2C1CCC(=O)C1(C)CC[C@H](OC(C)=O)C(C)(C)[C@H]1CC3O` (stereo partly specified), 99.2% (active).
Still for that read-out and setting: in the case of `CCCCCCCCCCC(NC(C)=O)(C(=O)OCC)C(=O)OCC` it was 98.3% (active).
As to `ClC(Cl)(Cl)/C=C/c1cnc2ccccc2n1`, the growth inhibition is -2%.
On the same count and under the same terms, in the case of `CCc1nc(N)nc(N)c1-c1ccc(N(C)Cc2ccccc2)c([N+](=O)[O-])c1` it was 4.05%.
Regarding `O=C(COC(=O)C(c1ccccc1)c1ccccc1)c1ccc(Br)cc1`, the growth inhibition was 11.1%.
Regarding `OCCN1COc2cc3c(cc2C1)OCN(CCO)C3`, the growth inhibition was 42.9%.
